Source: PubChem BioAssay (NCI)
About 83,000 compounds went through this panel and 20% of them were active in at least one assay; those are over-represented in the sample as a whole.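 How to read the values: 0–100, growth inhibition (40 = 60% inhibited); 0, no net growth; -100 to 0, cell death (-40 = 40% of starting cells died; -100 = all dead).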 Activity calls are given as the source filed them. Rule for the calls: active = growth percent below 10; inactive = the rest.

These molecules were tested on MDA-MB-231 breast (assay: NCI-60 one-dose screen, 48 h (100 = growth as untreated, 0 = no growth, -100 = all killed)). Conditions: 10 µM unless noted.

Compound	growth
CCN1CCN(CC(=O)Nc2nc3ccc(NCc4ccc(Br)cc4)cc3s2)CC1	45.6% (inactive)
C/C(=N\Nc1nc(C)cs1)c1cc2ccccc2o1	79.9% (inactive)
COc1ccccc1-n1c(-c2cc(O)ccc2C)cn2c3c(=O)[nH]c(=O)n(C)c3nc12	41.2% (inactive)
N#C/C(=C\c1ccc(Br)cc1)c1cc2ccccc2[nH]1	79.5% (inactive)
COc1ccc(C2=C/C(=C\c3ccc(Cl)cc3)C(=O)N2/N=C/c2ccc(Cl)cc2)cc1	88.8% (inactive)
CC(O)c1ncc(/C=C2\SC(=S)N(Cc3ccccc3)C2=O)s1 (stereo not given)	94% (inactive)

The molecules below were run on RXF 393 renal in the same assay as above. Conditions: 10 µM unless noted.

Compound	growth
C=CCn1c(SCC(=O)Nc2ccc(C(=O)/C=C/c3ccc(OC)cc3)cc2)nnc1-c1ccccc1	115% (inactive)
COc1cc2ncnc(Nc3ccc(F)c(Cl)c3)c2cc1OCC(=O)N1CCN(c2ccc(F)cc2)CC1	103% (inactive)
Cc1ccc2nc(Cl)c(Cn3nnnc3SCc3ccccc3)cc2c1	99.9% (inactive)
CN1CCN(CCOc2ccc(-c3cnc4c(-c5ccc(C(F)(F)F)cc5)cnn4c3)cc2)CC1	32.4% (inactive)
C/C(C=O)=C\c1ccc2c(c1)OCO2	98.3% (inactive)
Cc1ccc(O)c(NC(=O)c2ccc(CNc3ccnc(C(F)(F)F)c3)cc2)c1	92% (inactive)
O=C1/C(=C/c2ccc(C(F)(F)F)cc2)COc2ccc(O)c(O)c21	24.5% (inactive)
O=C(N/N=C/c1ccc(O)cc1O)c1ccc(Nc2ccnc(C(F)(F)F)c2)cc1	95.3% (inactive)
O=c1[nH]c(-c2ccc(Cl)cc2)cn1-c1ccc(-n2cc(-c3ccc(Cl)cc3)[nH]c2=O)cc1	113% (inactive)
